# Reference: the supplement of paper PMC11732987, “Enantioselective OTUD7B fragment discovery through chemoproteomics screening and high-throughput optimisation” (Communications Chemistry, 2025)
# A number with no mark means an inactive call.
# Tests used:
# Experiment in all cases: log2 ratio of Biotin-Ahx-Ub-VS probe labelling (fragment/DMSO); higher = less target engagement (more negative = stronger competition), active = hit call of the paper (q ≤ 0.05, log2 ratio ≤ -1)
# Conditions in all cases: compound concentration: 200 uM; treatment time: 3 h
# USP19 = target: T1, USP19 (UniProt O94966)
# T1 sequence (whole entry): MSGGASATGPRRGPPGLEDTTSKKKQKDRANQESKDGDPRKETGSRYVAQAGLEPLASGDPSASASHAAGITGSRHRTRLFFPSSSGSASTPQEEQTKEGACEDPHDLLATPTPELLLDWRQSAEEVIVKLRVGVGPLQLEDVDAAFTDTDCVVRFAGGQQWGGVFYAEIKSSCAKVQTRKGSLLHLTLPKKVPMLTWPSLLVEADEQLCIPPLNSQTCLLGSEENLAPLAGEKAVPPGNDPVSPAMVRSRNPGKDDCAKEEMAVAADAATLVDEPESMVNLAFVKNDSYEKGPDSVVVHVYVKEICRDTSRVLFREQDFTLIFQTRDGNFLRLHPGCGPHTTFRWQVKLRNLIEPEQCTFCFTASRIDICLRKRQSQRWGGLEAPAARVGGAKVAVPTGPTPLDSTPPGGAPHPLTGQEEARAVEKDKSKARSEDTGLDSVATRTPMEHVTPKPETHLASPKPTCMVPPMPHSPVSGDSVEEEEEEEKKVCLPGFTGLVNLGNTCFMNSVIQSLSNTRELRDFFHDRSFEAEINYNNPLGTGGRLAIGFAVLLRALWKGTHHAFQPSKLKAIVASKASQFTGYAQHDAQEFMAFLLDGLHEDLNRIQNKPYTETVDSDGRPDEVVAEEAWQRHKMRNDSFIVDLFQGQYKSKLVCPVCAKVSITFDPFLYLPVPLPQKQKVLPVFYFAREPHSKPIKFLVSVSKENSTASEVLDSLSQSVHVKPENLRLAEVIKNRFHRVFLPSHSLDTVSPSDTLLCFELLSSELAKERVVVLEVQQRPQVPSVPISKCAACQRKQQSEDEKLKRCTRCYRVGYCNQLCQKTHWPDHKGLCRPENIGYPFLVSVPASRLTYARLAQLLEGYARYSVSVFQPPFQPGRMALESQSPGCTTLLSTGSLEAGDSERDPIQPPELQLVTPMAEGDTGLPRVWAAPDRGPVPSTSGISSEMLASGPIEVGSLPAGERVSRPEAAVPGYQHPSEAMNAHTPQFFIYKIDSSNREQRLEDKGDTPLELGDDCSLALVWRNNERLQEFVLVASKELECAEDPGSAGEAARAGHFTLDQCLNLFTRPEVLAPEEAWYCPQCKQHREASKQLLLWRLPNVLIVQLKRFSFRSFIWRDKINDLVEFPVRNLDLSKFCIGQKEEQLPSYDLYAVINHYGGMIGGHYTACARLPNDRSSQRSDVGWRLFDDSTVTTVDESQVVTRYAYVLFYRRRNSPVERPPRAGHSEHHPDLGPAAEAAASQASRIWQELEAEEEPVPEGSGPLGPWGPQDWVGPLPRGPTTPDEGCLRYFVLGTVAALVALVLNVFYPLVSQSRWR
# In short: (§1)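 HEK293T lysate, 495 µg per sample in Tris/CHAPS/IGEPAL buffer with protease inhibitors, was treated in triplicate with fragment at 200 µM or vehicle for 3 h and then with Biotin-Ahx-Ub-VS at 0.5 µM final for 1 h. Labelled DUBs were NeutrAvidin-enriched, digested with LysC and trypsin, and run by diaPASEF LC-MS/MS. Spectronaut label-free quantities were global-median-normalised, and values are average log2 fragment/vehicle ratios by unpaired t-test on proteins with ≥2 unique peptides.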
# USP22 = target: T2, USP22 (UniProt Q9UPT9)
# T2 sequence (whole entry): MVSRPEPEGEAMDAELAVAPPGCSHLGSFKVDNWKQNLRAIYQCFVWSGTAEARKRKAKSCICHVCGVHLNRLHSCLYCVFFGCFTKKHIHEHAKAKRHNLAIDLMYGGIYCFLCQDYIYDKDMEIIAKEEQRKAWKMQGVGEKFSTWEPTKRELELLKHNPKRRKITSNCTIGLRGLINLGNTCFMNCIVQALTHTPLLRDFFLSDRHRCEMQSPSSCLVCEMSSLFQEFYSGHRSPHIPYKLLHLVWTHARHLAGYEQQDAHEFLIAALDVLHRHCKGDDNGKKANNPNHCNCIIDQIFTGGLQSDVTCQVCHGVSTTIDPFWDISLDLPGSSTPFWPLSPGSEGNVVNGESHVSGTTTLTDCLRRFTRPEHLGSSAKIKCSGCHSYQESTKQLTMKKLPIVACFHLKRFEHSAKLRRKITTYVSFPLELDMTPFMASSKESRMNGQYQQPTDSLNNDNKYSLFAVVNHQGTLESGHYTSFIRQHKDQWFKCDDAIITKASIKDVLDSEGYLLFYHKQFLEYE
# In short: as §1
# USP24 = USP24 (UniProt Q9UPU5)
# In short: as §1
# USP25 = target: T3, USP25 (UniProt Q9UHP3)
# T3 sequence (whole entry): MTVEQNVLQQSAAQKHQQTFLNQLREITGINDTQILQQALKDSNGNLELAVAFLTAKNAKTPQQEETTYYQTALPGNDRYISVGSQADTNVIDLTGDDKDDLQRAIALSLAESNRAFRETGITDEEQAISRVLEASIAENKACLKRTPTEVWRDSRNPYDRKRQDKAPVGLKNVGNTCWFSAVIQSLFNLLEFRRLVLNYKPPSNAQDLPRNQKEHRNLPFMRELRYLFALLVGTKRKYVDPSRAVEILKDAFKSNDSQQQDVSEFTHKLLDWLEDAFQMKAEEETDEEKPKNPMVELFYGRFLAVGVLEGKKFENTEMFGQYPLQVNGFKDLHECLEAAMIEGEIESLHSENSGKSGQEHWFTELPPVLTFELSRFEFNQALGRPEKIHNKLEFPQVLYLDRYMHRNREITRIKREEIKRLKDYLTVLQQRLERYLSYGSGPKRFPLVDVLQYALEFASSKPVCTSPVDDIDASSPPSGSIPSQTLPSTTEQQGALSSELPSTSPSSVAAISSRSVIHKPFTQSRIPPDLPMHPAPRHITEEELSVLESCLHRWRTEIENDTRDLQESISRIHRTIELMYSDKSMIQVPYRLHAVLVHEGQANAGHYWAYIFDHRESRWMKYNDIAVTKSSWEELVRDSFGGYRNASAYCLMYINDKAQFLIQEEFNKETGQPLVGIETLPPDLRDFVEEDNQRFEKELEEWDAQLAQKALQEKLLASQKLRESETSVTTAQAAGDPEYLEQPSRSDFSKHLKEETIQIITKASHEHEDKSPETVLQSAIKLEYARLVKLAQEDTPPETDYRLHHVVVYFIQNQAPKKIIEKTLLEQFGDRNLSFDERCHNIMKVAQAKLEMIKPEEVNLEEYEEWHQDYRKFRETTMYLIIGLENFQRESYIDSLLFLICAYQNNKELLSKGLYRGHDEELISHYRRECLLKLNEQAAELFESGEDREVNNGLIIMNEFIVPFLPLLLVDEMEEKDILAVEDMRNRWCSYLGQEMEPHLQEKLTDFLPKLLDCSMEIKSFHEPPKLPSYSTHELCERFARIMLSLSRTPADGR
# In short: as §1
# USP28 = target: T4, USP28 (UniProt Q96RU2)
# T4 sequence (whole entry): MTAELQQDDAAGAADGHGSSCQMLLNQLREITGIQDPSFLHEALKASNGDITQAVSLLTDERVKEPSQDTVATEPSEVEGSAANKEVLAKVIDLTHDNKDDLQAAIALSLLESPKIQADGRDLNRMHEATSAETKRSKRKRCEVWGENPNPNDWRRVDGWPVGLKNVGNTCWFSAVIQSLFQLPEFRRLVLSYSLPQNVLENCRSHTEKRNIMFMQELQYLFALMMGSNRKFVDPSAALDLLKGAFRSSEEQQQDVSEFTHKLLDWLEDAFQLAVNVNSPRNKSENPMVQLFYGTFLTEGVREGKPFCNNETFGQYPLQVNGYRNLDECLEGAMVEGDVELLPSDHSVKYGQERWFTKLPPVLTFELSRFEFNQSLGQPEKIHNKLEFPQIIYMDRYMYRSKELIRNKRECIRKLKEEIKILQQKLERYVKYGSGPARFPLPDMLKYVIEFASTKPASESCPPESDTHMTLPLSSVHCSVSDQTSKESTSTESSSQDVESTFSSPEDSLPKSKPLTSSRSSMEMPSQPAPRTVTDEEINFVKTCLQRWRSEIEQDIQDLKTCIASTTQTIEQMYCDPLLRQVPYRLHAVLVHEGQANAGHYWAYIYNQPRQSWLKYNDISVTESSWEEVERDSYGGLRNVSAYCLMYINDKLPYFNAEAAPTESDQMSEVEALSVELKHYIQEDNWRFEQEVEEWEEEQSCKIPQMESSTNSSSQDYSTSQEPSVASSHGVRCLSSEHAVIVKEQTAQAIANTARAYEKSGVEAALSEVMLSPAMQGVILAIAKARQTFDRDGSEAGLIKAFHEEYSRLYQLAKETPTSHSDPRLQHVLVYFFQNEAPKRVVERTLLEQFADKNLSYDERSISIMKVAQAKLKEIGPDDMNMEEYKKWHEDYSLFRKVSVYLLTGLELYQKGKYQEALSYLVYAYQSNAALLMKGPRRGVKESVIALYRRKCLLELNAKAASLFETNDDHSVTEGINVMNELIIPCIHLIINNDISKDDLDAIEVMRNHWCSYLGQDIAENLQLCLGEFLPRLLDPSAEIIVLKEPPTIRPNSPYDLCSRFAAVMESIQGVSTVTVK
# In short: as §1
# Sequence of USP24 (Q9UPU5 whole entry): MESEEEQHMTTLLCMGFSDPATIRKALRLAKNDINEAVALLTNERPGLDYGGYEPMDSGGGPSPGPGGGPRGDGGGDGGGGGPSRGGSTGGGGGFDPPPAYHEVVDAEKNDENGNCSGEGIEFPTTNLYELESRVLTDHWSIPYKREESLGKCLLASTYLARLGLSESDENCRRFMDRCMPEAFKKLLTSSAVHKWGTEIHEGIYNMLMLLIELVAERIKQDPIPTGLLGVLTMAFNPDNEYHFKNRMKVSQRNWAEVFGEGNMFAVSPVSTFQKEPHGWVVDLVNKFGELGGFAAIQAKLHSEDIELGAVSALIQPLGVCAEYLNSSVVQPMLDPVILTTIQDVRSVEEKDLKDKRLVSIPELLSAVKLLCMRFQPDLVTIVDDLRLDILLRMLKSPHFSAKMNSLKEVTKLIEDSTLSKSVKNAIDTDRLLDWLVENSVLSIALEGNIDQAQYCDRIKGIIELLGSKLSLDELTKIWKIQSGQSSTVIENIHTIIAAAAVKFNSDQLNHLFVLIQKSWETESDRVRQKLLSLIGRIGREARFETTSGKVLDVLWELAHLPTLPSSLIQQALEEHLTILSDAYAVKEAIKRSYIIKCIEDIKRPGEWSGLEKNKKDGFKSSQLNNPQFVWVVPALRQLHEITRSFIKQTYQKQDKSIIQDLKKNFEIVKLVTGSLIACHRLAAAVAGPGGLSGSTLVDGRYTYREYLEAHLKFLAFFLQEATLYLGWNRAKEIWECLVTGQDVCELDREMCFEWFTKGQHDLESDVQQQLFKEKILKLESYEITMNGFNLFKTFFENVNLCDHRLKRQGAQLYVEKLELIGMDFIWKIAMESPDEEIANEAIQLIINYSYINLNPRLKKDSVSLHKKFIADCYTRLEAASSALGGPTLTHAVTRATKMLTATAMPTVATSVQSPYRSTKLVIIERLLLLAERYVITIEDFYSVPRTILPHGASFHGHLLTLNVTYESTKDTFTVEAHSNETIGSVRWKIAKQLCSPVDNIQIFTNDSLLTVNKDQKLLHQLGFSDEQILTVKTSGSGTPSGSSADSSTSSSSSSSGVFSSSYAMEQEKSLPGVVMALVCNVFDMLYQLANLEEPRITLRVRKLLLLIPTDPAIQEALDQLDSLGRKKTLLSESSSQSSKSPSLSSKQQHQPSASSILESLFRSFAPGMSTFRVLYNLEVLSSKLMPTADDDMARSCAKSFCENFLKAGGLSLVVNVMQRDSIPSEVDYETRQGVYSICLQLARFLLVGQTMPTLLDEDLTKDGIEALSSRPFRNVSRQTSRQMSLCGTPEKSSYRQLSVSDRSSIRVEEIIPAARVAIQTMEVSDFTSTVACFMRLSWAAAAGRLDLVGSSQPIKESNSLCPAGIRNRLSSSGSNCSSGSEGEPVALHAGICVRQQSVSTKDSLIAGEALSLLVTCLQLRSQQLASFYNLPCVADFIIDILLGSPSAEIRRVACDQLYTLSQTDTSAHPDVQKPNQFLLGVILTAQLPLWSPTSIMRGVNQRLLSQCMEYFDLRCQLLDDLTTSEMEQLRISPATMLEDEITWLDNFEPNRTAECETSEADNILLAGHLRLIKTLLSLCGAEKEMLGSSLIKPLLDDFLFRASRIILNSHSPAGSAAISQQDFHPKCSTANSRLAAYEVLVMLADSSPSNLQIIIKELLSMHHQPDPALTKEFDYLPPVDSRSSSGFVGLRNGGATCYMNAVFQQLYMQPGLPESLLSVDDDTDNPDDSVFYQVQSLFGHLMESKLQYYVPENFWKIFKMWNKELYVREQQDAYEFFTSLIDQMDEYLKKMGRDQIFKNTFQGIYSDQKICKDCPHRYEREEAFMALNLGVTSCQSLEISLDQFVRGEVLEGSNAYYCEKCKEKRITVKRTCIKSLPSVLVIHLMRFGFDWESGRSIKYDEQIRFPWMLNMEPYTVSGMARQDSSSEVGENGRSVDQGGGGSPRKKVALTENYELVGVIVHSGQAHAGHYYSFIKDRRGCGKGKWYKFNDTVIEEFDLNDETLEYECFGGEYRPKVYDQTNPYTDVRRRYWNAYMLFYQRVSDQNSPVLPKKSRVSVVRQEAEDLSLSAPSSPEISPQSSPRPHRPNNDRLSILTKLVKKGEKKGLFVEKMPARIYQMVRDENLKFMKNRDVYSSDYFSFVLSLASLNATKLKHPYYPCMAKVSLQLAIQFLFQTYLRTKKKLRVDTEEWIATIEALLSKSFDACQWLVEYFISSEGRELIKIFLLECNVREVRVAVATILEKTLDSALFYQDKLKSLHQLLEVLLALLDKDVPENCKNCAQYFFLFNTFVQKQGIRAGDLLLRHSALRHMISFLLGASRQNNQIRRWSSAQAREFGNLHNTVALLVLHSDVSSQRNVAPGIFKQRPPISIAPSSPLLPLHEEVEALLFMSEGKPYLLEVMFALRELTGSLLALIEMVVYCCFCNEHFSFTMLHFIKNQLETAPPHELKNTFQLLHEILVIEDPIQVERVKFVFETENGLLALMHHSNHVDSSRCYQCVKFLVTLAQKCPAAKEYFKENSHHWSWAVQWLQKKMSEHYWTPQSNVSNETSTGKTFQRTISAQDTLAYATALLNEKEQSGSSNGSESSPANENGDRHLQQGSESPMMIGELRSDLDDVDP
smiles,measurement,setting,value
CC1Cc2ccccc2N1C(=O)CCl (stereo not given),log2 ratio of Biotin-Ahx-Ub-VS probe labelling,USP19,-0.643
same,log2 ratio of Biotin-Ahx-Ub-VS probe labelling,USP22,-0.161
same,log2 ratio of Biotin-Ahx-Ub-VS probe labelling,USP24,-1.61 (active)
same,log2 ratio of Biotin-Ahx-Ub-VS probe labelling,USP25,-0.876
same,log2 ratio of Biotin-Ahx-Ub-VS probe labelling,USP28,-0.929
